Bioassay records as filed in PubChem BioAssay.
Pf growth 48h – inhibits P. falciparum growth in the first generation, 48 h; P. falciparum luciferase growth in erythrocytes, 48 h; Potency, µM (doses to about 28.7 µM), for the others: at the highest dose activity change, negative = inhibition, hits mostly inhibitors; hit rate 5.9% among 310,000; also: potency is read from the fitted curve at half-maximal effect; % is scaled to controls: 0 for no effect and ±100 for the full control effect
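In quantitative HTS format, infected erythrocytes bearing luciferase-reporter parasites were treated for a single generation at 37 C. Luminescence after adding detection reagent served as the growth measure.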
CHX counter – counter-screen hit for Shiga toxin inhibitors, cycloheximide; cell reporter, cycloheximide protein synthesis inhibition counterscreen; max response, %; hit rate 12% among 300,000; AID 2314; in the data active = max response mostly above about 13%, no sharp cut-off; inactive = mostly below about 14%; also: read at 38.3 µM for the half of the compounds with a filed dose; 0% is about no effect
HCV inh – blocks hepatitis C virus; hit rate 3.4% among 340,000; Huh7.5.1 HCVcc-Cre infection, luciferase reporter, 44 h; Potency, µM (highest dose often 41.8 µM), for inactives: at the top dose activity change, negative = inhibition, hits mostly inhibitors; AID 651820; also: potency is read from the fitted curve at half-maximal effect; % is scaled to controls: 0 for no effect and ±100 for the full control effect
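HCVcc-Cre virus at an moi near 0.5 was added right after compound to cells cultured 4 h from seeding (1,000 cells/well). Luciferase activity was determined 44 h later, 15 min after substrate addition at RT.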
Shiga toxin inh – inhibitors of Shiga toxin in Vero cells; inhibition, % at 38.7 µM; Vero cells, Shiga toxin protein synthesis inhibition reporter; hit rate 9.2% among 290,000; AID 2315; in the data active = inhibition mostly above about 28%, no sharp cut-off; inactive = mostly below about 43%; also: 0% is about no effect
Pf growth 96h – P. falciparum growth inhibition at 96 hour, primary screen for plastid delayed-death inhibitors. hit rate 6.9% among 320,000. Potency, µM (doses to about 28.7 µM), for the others: top-dose activity change, negative = inhibition, hits mostly inhibitors. P. falciparum luciferase reporter growth, 96 h. AID 504834; also: potency is read from the fitted curve at half-maximal effect; % is scaled to controls: 0 for no effect and ±100 for the full control effect
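Two-generation exposure (96 h) targets delayed-death phenotype. Reporter parasites carrying integrated firefly luciferase, in red cells at 2% hematocrit and 0.05% parasitemia final, kept at 37 C, 5% CO2; luminescence loss indicates inhibition.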
HCMV inh – inhibitors of human cytomegalovirus | HFF cells, HCMV-luciferase reporter, 72 h; stronger effect = lower value | activity change, negative = inhibition, % at 57.5 µM | hit rate 4.5% among 410,000 | AID 1259415; in the data active = activity change below about -60%; inconclusive = no clear call, values can overlap the other calls; inactive = above about -39%; also: % is scaled to controls: 0 for no effect and ±100 for the full control effect
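HFF cells seeded 16 h at 37C, treated with compounds, infected with luciferase-reporter HCMV at MOI 1 PFU/cell; luciferase read at 72 h post infection, normalized to buffer-only and Salinomycin controls.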
The depositor's hits bear a star; i = inactive; u = inconclusive; x = no result shown; + = active, no number; [ ] = another dose, or the depositor's remark. Shown are actives, neighbours in structure and some others; about 21% of the full set was active somewhere. Unless noted, calls follow the shape of the dose curve; as a rule, active = well fitted inhibition curve with a large enough effect; inconclusive = small, poorly fitted or top-dose-only effect, or another doubt; inactive = no such curve, though single readings can be large or run the other way.

SMILES	Pf growth 48h	CHX counter	HCV inh	Shiga toxin inh	Pf growth 96h	HCMV inh
O=C(N/N=C/c1ccccc1C(=O)O)c1ccc(COc2cccc3cccnc23)cc1	37%	21	3%	7	19%	-7
Cc1cccc(/C=N/NC(=O)c2cccc([N+](=O)[O-])c2)n1	-9%	-2	-12%	3	-109%	-23
COc1cc(NC(=O)c2cccs2)cc(OC)c1	75%	15*	-25%	+	10µM*	44
O=C(Oc1ccc(OC(=O)N2CCCCC2)cc1)N1CCCCC1	11%	6	x	-10	u	x
CC(C)[C@H](Nc1ncnc2c1oc1ccccc12)C(=O)O	6%	-3	9%	16	-2%	-22
O=C(O)CSc1ncnc2c1oc1ccccc12	46%	-2	6%	-21	0%	-27
Cc1ccc(C)c(-c2csc(Nc3ncccn3)n2)c1	-1%	-1	3%	12	-1%	-34
O=C(CSc1nnc2ccccn12)Nc1ccc(S(=O)(=O)N2CCOCC2)cc1	-2%	1	16%	-15	1%	19
CCC[C@H](/C=C/C(=O)OCC)NC(=O)C(F)(F)F	x	x	x	x	x	-8
OCC1OC([S-])[C@H](O)C(O)C1O.[Au+] (some centres not stated)	-22%	x	x	x	4.8µM*	x
CN(C)C=Nc1c(C(=O)c2ccccc2)sc2nccc(N(C)C)c12	15%	-3	u	-6	32%	-75*
O=C1c2ccccc2-c2n[nH]c3cccc1c23	-4%	x	u	x	u	-14
CCCCSc1nc(C)cc(SCC(=O)N/N=C/c2cccc(OC)c2O)n1	u	-1	u	-17	u	107
CN1C(=O)c2ccccc2N(C)C1c1ccc2c(c1)OCO2 (configuration not stated)	10µM*	-5	-10%	-10	-24%	-8
COc1ccc(C(=O)NCCS(=O)(=O)NCc2ccccc2OC)cc1	26%	x	-16%	x	-1%	-8
O=C(CN1CCN(S(=O)(=O)c2ccc(Br)s2)CC1)N1CCc2ccccc21	x	x	x	x	x	-16
CCC1NC(=O)c2cccnc2-n2c1nc1cc(OC)c(OC)cc1c2=O (configuration not stated)	x	x	x	x	x	-7
Cc1c(C(=O)/C=C/N(C)C)nnn1-c1ccc(Cl)cc1Cl	-50%	13	-45%	58*	u	11
O=C(/C=C1\SC(=O)N(CC(=O)Nc2ccc(F)cc2)C1=O)Nc1ccc(Cl)cc1	93%	32*	-6%	86*	115%	24
Nn1c(SCc2ccccc2F)nnc1-c1ccccn1	132%	33*	21%	135*	116%	104
Cc1ccc(S(=O)(=O)N2[C@@H](c3ccc(Br)cc3)C(C(=O)O)=C[C@H]2C(C)(C)C)cc1	x	x	16%	x	x	-17
Cc1sc2ncnc(NCC(c3ccccc3)N(C)C)c2c1C (configuration not stated)	-17%	-3	u	-19	u	-28
COc1ccc(-c2ccc(-c3noc(-c4ccco4)n3)c(OC)n2)cc1	49%	23*	u	51*	-10%	38
CCN(CC)C(=O)c1sc2nc(-c3cccs3)cc(-c3cccs3)c2c1N	4.1µM*	-1	-26%	-13	u	-64*
CCOC(=O)C1CCC(CN(Cc2c(Cl)cccc2Cl)S(=O)(=O)c2ccc(Cl)cc2)CC1 (configuration not stated)	x	x	x	x	x	14
SMILES	Pf growth 48h	CHX counter	HCV inh	Shiga toxin inh	Pf growth 96h	HCMV inh
O=C(NC(=S)Nc1sc2c(c1C(=O)O)CCCC2)c1ccccc1	43%	12*	-3%	21	0%	26
COc1ccc(N=CC2=C(O)CCCC2=O)cc1	-5%	37*	15%	76*	6%	-1
Cc1nc2ccccc2n1C(c1cccnc1)c1nc2ccccc2[nH]1 (configuration not stated)	x	x	x	x	x	-79*
COC(=O)c1cc(NC(=O)CC2CCCC2)cc(C(=O)OC)c1	u	0	-30%	-6	u	-64*
Cc1[nH]c2ccccc2c1C(=O)COc1ccccc1F	-7%	25*	u	74	25%	10
O=c1[nH]c2ccccc2nc1/C=C(\O)c1cccs1	99%	42*	15%	109*	104%	100
CCOc1ccc(-c2cc(C(=O)NN3CCN(C)CC3)c3cc(Cl)ccc3n2)cc1	2.3µM*	-4	-1%	-7	4.1µM*	u
Cc1cccc(NC(=O)c2cccc(NC(=O)c3ccccc3)c2)n1	0%	-3	u	8	13µM*	-13
CCC(C)c1ccc(S(=O)(=O)N2CCN(C(=O)COc3ccc4c(C)cc(=O)oc4c3)CC2)cc1 (configuration not stated)	x	5	u	-16	u	-29
CS(=O)(=O)Nc1ccc(C(=O)Nc2ccccc2C(=O)N2CCCC2)cc1	-5%	5	1%	5	x	48
NC(=O)c1ccccc1OCC(=O)N1CCCc2ccccc21	10%	26*	-27%	74*	9%	44
CC(=O)N1CCCC1c1nc2ccccc2n1Cc1ccccc1 (configuration not stated)	x	x	x	x	x	9
Cc1ccc(-c2csnn2)cc1	9%	-1	10%	28	22%	-15
O=C(O)CCNc1nc(C(F)(F)F)nc2ccccc12	1%	-1	u	-6	-21%[1.15 µM]	-26
Cc1cccc(NC(=O)CNC(=O)c2ccc3c(c2)OCO3)n1	u	x	-1%	x	34%	-8
ClC(Cl)(Cl)c1nc(N/N=C/c2ccncc2)c2ccccc2n1	2.3µM*	9	-13%	-6	u	-36
Cc1c(C)c2c(c(C)c1O)CCC(C)(COc1ccc(Cc3sc(=O)[nH]c3O)cc1)O2 (configuration not stated)	x	1	x	15	x	x
COc1ccc(C(C(=O)NCC2CCCO2)N(C(=O)CNC(=O)c2cccs2)c2ccc(C)cc2)cc1OC (configuration not stated)	10µM*	-1	4%	-6	-4%	-29
O=C(c1ccco1)c1cn(CC(=O)N2CCCc3ccccc32)c2ccccc12	u	24*	11µM*	16	-8%	33
Cc1ccc2cccc(Oc3ncnc4scc(-c5ccccc5)c34)c2n1	10µM*	-3	u	-10	u	-15
O=C(NCCCN1CCCC1=O)c1ccc(Cl)c(S(=O)(=O)N2CCCCC2)c1	8.3µM*	x	-22%	x	5.2µM*	-33
COc1ccc2nc(NC(=O)c3cc(=O)c4cc(C)c(C)cc4o3)sc2c1	x	x	x	x	x	-8
Cn1c(SCc2ccccc2)nnc1-c1ccc2c(c1)OCO2	69%	49*	5%	75*	36%	-28
CNC(=O)c1cc(C(=O)c2c(Cl)cccc2Cl)c[nH]1	3%	-1	-1%	-9	5%	9
